Most compounds without a hit are left out; they make up all but 0.67% or so of the library.
ugtP null kill – kills S. aureus RN4220 lacking UgtP | S. aureus RN4220 ugtP deletion, OD600 growth, 16 h | growth inhibition, % (concentration not given with the values) | 330,000 tested, 0.54% active; in the data active means growth inhibition above about 68%;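 further: plate controls were untreated wells for no effect and antibiotic for full effect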
Vc quorum ag-1 – quorum light induction in luxS cqsA deficient V. cholerae; V. cholerae BH1578 lux reporter, luminescence, 6 h; activation, % at 18.7 µM; 350,000 tested, 0.16% active; in the data active means activation mostly above about 9.7%, no sharp cut-off
TcdB inh – blocks C. difficile toxin B glycohydrolase activity | TcdB glycohydrolase enzymatic assay, plate reader | inhibition, % at 9.99 µM | 350,000 tested, 0.24% active | AID 652162; in the data active means inhibition above about 10%
Sa RN4220 lethal – S. aureus RN4220 growth inhibition | OD600, 16 h | inhibition, % (concentration not given with the values) | 330,000 tested, 0.33% active | AID 1259311; in the data active means inhibition above about 85%;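 further: plate controls were untreated cells for no effect and reference antibiotic for full effect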
Vc quorum ag-2 – induces V. cholerae light production without autoinducers; shares compounds with Vc quorum ag-1; V. cholerae BH1578 lux reporter, luminescence, 6 h; activation, % at 50 µM; 620 tested, under 10 active; AID 602243; call rule not given here
The depositor's hits bear a star; i = inactive; . = no result given; + = active, no number.

SMILES	ugtP null kill	Vc quorum ag-1	TcdB inh	Sa RN4220 lethal	Vc quorum ag-2
CCOC(=O)C1=C(C)NC2=C(C(=O)CCC2)C1c1coc2ccccc2c1=O (stereo not given)	-3	i	2	5	.
CCCC(=NNC(=O)C1CC1)c1ccc(Br)cc1	3	.	.	1	.
O=S(=O)(Nc1ccc(-c2ccc3nncn3n2)cc1)c1ccccc1Cl	-4	i	1	8	.
COc1ccc(CCN(C)C(=O)c2cc(S(=O)(=O)N3CCCCCC3)ccc2OC)cc1OC	2	19	2	1	0
COCCn1c(NC(=S)NC(=O)C23CC4CC(CC(C4)C2)C3)cc(=O)[nH]c1=O	6	0	1	8	.
O=C1C=C(c2cccc(Br)c2)CC(c2ccc(Cl)cc2)C1 (stereo not given)	-2	.	.	-2	.
CC(C)CC(NC(=O)c1nc[nH]c1C(=O)NCC(=O)OCc1ccccc1)C(=O)OC(C)(C)C (stereo not given)	3	.	.	8	.
Cc1ccc(S(=O)(=O)N2C(c3ccc4c(c3)OCO4)CC=C(C(=O)O)C2c2ccccc2)cc1 (stereo not given)	22	.	.	18	.
COc1ccccc1C(=O)Nc1cccc(C(=O)c2ccccc2)c1	-3	0	1	12	.
Cc1cc(C)cc(NC(=O)Cn2ncn3c(cc4ccccc43)c2=O)c1	4	18*	1	5	1
Cc1cc(C)n2cc(COc3ccc4ccccc4c3)nc2n1	-1	+	1	1	287
Cn1cnnc1SCCOc1ccc(Cl)cc1	-3	132*	1	-7	91
O=[N+]([O-])c1ccc(N(CCO)CCO)c2c1no[n+]2[O-]	.	39*	4	.	2
Cc1nn(-c2ccccc2)c(C)c1NC(=O)COC(=O)c1cccc(OC(F)F)c1	4	26	1	6	0
NC(=O)c1snnc1-c1ccccc1	-2	-2	1	2	.
C#CCOCCOCCOCCNc1nc(N2CCOCC2)nc(N2CCN(C(=O)C(CO)n3cc(C(N)C(C)C)nn3)CC2)n1 (stereo not given)	4	.	.	4	.
CC1CN(C(C)CO)C(=O)c2cccc(NS(=O)(=O)c3ccc(F)cc3)c2OC1CN(C)C(=O)Nc1ccc2c(c1)OCO2 (stereo not given)	-5	.	.	-2	.
CCCNC(=O)C[C@H]1CC[C@H]2[C@@H](COc3ccc(NC(=O)c4ccc(Cl)cc4)cc3C(=O)N2C)O1	.	.	0	.	.
CCC(=O)NCCc1nc(-c2ccccc2)no1	3	986*	0	1	716
O=C(COC(=O)/C=C/c1ccco1)NCc1ccccc1	4	1	1	6	.
CC(=O)c1cc2c(cc1NC(=O)Cc1c(C)noc1C)OCO2	-5	22*	0	2	1
